Here are results for 15 molecules from PubChem BioAssay (NCI).

About 83,000 compounds went through this panel and 20% of them were active in at least one assay; those are over-represented in the sample as a whole.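 Growth was measured after 48 h exposure to one concentration of compound in 96-well plates. Values under 10 count as active.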 A number with no mark means an inactive call. Activity calls are given as the source filed them. Where a SMILES comes first, the peptide text is derived from it. Bridges are numbered along the chain shown (N, C = ends). [ ]: non-standard residue; d: D form. The star is where a group is joined. ξ: configuration not given here. ξNMePhe(4-NMe2) = CNC(Cc1ccc(N(C)C)cc1)C(=O)O; Picolinoyl(3-OH) = O=C(c1ncccc1O)*; ξPip(4-oxo) = O=C1CCNC(C(=O)O)C1; Phg = N[CH](C(=O)O)c1ccccc1; Abu = CC[CH](N)C(=O)O

Among the test systems are NCI-H23 lung; NCI-H226 lung; NCI-H322M lung; HOP-62 NSCLC; NCI-H460 lung; HOP-92 NSCLC; NCI-H522 lung; A549/ATCC NSCLC; 786-0 renal; COLO 205 colon.
Holding throughout (experiment): NCI-60 one-dose screen, 48 h (100 = growth as untreated, 0 = no growth, -100 = all killed)
What all share (conditions): 10 µM

For the molecule `CCS(=O)(=O)CCCl`, the growth in the experiment on NCI-H23 lung was 101%; in the experiment on NCI-H226 lung it was 114%; in the experiment on NCI-H322M lung, 97.1%; in the experiment on HOP-62 NSCLC, 105%; in the experiment with NCI-H460 lung, 109%; with HOP-92 NSCLC, 92.3%. The growth was 90% in the experiment on NCI-H522 lung, 97.4% with A549/ATCC NSCLC, 105% in the experiment with 786-0 renal and 126% in the experiment on COLO 205 colon.

For `Cc1ccc(C)n1-c1ccsc1C(=O)NNC(=O)CCl`, the growth with NCI-H23 lung is 85.1%; with NCI-H226 lung, 80.1%; with NCI-H322M lung, 99.7%; with HOP-62 NSCLC it was 101%; in the experiment on NCI-H460 lung it was 101%; with HOP-92 NSCLC, 97.4%. Besides, the growth in the experiment with NCI-H522 lung was 79.5%; in the experiment with A549/ATCC NSCLC it was 96.6%; in the experiment on 786-0 renal, 80.4%; in the experiment on COLO 205 colon, 122%.

Consider `CCOC(=O)CCCS(C)(=O)=O`, for which the growth in the experiment with NCI-H23 lung is 98.6%; in the experiment with NCI-H226 lung, 109%; in the experiment on NCI-H322M lung, 120%; with HOP-62 NSCLC it was 102%; in the experiment on NCI-H460 lung it was 110%; with HOP-92 NSCLC it was 87%. The growth with NCI-H522 lung is 109%; with A549/ATCC NSCLC it was 109%; in the experiment with 786-0 renal, 110%; with COLO 205 colon, 110%.

For the molecule `C#C[C@H]1CCCCCC1O` (stereo partly specified), the growth with NCI-H23 lung is 95.7%; with NCI-H226 lung it was 96.5%; in the experiment on NCI-H322M lung, 104%; in the experiment with HOP-62 NSCLC, 105%; in the experiment with NCI-H460 lung, 106%; in the experiment on HOP-92 NSCLC, 87%. Moreover, the growth in the experiment on NCI-H522 lung is 94.8%; in the experiment with A549/ATCC NSCLC, 105%; in the experiment with 786-0 renal it was 103%; with COLO 205 colon, 111%.

With `CC(=O)OCC1OC(OC2=C(CC=C(C)C)C(=O)c3ccccc3C2=O)C(OC(C)=O)C(OC(C)=O)C1OC(C)=O` (stereo unspecified), the growth is 23.3% with NCI-H23 lung; 57.1% in the experiment on NCI-H226 lung; 77.5% in the experiment on NCI-H322M lung; 94.5% in the experiment with HOP-62 NSCLC; 34.6% in the experiment on NCI-H460 lung; -3.11% (active) in the experiment on HOP-92 NSCLC. Further, the growth was 22.3% in the experiment with NCI-H522 lung, 79.5% in the experiment on A549/ATCC NSCLC, 88.9% with 786-0 renal and 66% in the experiment with COLO 205 colon.

In the case of `CCOC(=O)C(C#N)Cc1ccccc1` (stereo unspecified), the growth in the experiment on NCI-H23 lung is 105%; with NCI-H226 lung it was 112%; with NCI-H322M lung it was 116%; with HOP-62 NSCLC it was 116%; with NCI-H460 lung it was 117%; in the experiment with HOP-92 NSCLC, 101%. The growth was 111% with NCI-H522 lung, 109% with A549/ATCC NSCLC, 109% in the experiment on 786-0 renal and 123% with COLO 205 colon.

As for `CC(=O)CC(=O)N(C)C`, the growth in the experiment on NCI-H23 lung is 102%; in the experiment on NCI-H226 lung, 94.5%; in the experiment on NCI-H322M lung, 101%; in the experiment with HOP-62 NSCLC it was 98.8%; in the experiment with NCI-H460 lung, 104%; with HOP-92 NSCLC it was 81.8%. Further, the growth in the experiment with NCI-H522 lung was 88.5%; in the experiment with A549/ATCC NSCLC, 101%; with 786-0 renal, 97.8%; in the experiment on COLO 205 colon it was 115%.

Consider `CN(C)c1ccc2oc(=O)c3ccccc3c2c1`, for which the growth in the experiment with NCI-H23 lung is 98.3%; with NCI-H226 lung, 81.3%; in the experiment on NCI-H322M lung, 94.8%; in the experiment with HOP-62 NSCLC it was 78%; in the experiment with NCI-H460 lung, 97.3%; in the experiment with HOP-92 NSCLC, 68.3%. The growth was 97.1% in the experiment on NCI-H522 lung, 105% with A549/ATCC NSCLC, 79.5% with 786-0 renal and 119% in the experiment on COLO 205 colon.

Take `CCC1NC(=O)C(NC(=O)c2ncccc2O)C(C)OC(=O)C(c2ccccc2)NC(=O)C2CC(=O)CCN2C(=O)C(Cc2ccc(N(C)C)cc2)N(C)C(=O)C2CCCN2C1=O` (stereo unspecified) (tested in a mixture with another compound) ({Picolinoyl(3-OH)}-T[Abu]P[ξNMePhe(4-NMe2)][ξPip(4-oxo)][Phg]; ester 1-C; configuration not given here): the growth is 19.7% in the experiment on NCI-H23 lung; 56.7% in the experiment with NCI-H226 lung; 87.2% with NCI-H322M lung; 87.7% with HOP-62 NSCLC; 26.2% in the experiment on NCI-H460 lung; 53.8% in the experiment on HOP-92 NSCLC. Moreover, the growth is 66% in the experiment on NCI-H522 lung, 28.1% in the experiment on A549/ATCC NSCLC, 67.4% with 786-0 renal and 27% with COLO 205 colon.

Take `C#CCSc1nnnn1-c1ccc(Br)c(C)c1`: the growth is 89.7% with NCI-H23 lung; 74.6% with NCI-H226 lung; 107% in the experiment on NCI-H322M lung; 102% with HOP-62 NSCLC; 97% in the experiment with NCI-H460 lung; 69.9% with HOP-92 NSCLC. The growth in the experiment with NCI-H522 lung was 71.1%; in the experiment with A549/ATCC NSCLC it was 92.8%; with 786-0 renal it was 89.1%; with COLO 205 colon, 135%.

With `COc1ccc(/C(C#N)=C2C=C/C(=N/O)c3ccccc3\2)cc1`, the growth in the experiment with NCI-H23 lung was 27.7%; in the experiment on NCI-H226 lung, 36%; with NCI-H322M lung, 48.5%; in the experiment with HOP-62 NSCLC, 35.3%; in the experiment with NCI-H460 lung it was 3.48% (active); with HOP-92 NSCLC, 13.3%. The growth in the experiment with A549/ATCC NSCLC is 11.8%; in the experiment on 786-0 renal, 16.8%; in the experiment on COLO 205 colon it was -73% (active).

Turning to `CN1C(=O)CN2CCc3ccccc3C2c2cc(Cl)ccc21` (stereo unspecified), the growth in the experiment on NCI-H23 lung was 87.1%; in the experiment with NCI-H226 lung, 60.8%; in the experiment with NCI-H322M lung, 93.4%; with HOP-62 NSCLC, 79.8%; in the experiment with NCI-H460 lung, 97.5%; with HOP-92 NSCLC, 77.2%. In addition, the results for the growth in the experiment on NCI-H522 lung, in the experiment on 786-0 renal and in the experiment with COLO 205 colon were 75.7%, 97.4% and 110%, respectively.

Turning to `COC(=O)CCCCC1=CCC2C(=O)C=C(O)C2C1` (stereo unspecified), the growth with NCI-H23 lung is 100%; with NCI-H226 lung it was 102%; with NCI-H322M lung, 92.4%; in the experiment on HOP-62 NSCLC, 91.8%; in the experiment with NCI-H460 lung, 105%; in the experiment with HOP-92 NSCLC, 85.2%. Also, the growth in the experiment on A549/ATCC NSCLC was 98.7%; with 786-0 renal, 99.9%; with COLO 205 colon, 111%.

Take `CC(=O)OCC1=CC2OC(=O)C3=COC(OC4OC(CO)C(O)C(O)C4O)C1C32` (stereo unspecified): the growth is 72.4% in the experiment on NCI-H23 lung; 105% in the experiment on NCI-H226 lung; 104% in the experiment on NCI-H322M lung; 108% in the experiment on HOP-62 NSCLC; 120% in the experiment on NCI-H460 lung; 89.3% in the experiment with HOP-92 NSCLC. Moreover, the growth with NCI-H522 lung was 93.5%; in the experiment with A549/ATCC NSCLC it was 138%; in the experiment with 786-0 renal it was 98.9%; in the experiment with COLO 205 colon, 114%.

`CC(=O)OCC1CCCO1` (stereo unspecified): the growth is 106% in the experiment on NCI-H23 lung; 100% with NCI-H226 lung; 98.7% in the experiment on NCI-H322M lung; 95.1% in the experiment with HOP-62 NSCLC; 91.5% with NCI-H460 lung; 97.4% in the experiment on HOP-92 NSCLC. Further, the growth is 91% with NCI-H522 lung, 93.5% with 786-0 renal and 102% in the experiment with COLO 205 colon.
